Screening results (PubChem BioAssay)
HepG2 viability – counter-screen for TGF-b inhibitors: cytotoxicity in HepG2 cells. HepG2 CAGA-GFP viability, ATP luminescence, 18 h. Potency, µM (titrated, usually from 46.1 µM), most hits filed as cytotoxic. 410,000 tested, 0.76% active
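CellTiter-Glo luminescence gave cytotoxicity after 18 hours at 37 degrees C. The cells were HepG2 CAGA-GFP in 1% FBS DMEM, stimulated with 500 pg/mL TGF-beta after compound addition. %Activity was normalised to no-cell wells (complete cell-killing) and DMSO (no toxicity), and curves were fitted and classified.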
DT40 TDP1 no CPT – qHTS for Inhibitors of human tyrosyl-DNA phosphodiesterase 1 (TDP1): qHTS in cells in absence of CPT | 420,000 tested, 15% active | DT40 Tdp1-/- hTDP1 cells, no CPT, ATP luminescence, 48 h | Potency, µM (highest dose often 46.2 µM), most hits filed as inhibitors | AID 686978, 2013; further: nearly all actives have a fitted effect of over 55% in size
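Seeded 400 DT40-hTDP1 cells/well (vehicle DMSO, no 20 nM CPT); pinned compounds; ≥48 hr at 37 °C; CellTiter-Glo luminescence as viability measure.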
TDP1 cell CPT – DT40-hTDP1 cell growth loss with CPT; Potency, µM (series often up to 46.2 µM), hits mostly inhibitors; chicken DT40 Tdp1-/-;hTDP1 cells + 20 nM CPT, ATP luminescence, 48 h; 420,000 tested, 12% active; further: nearly all actives have a fitted effect of over 55% in size
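Chicken DT40 Tdp1-/- cells complemented with human TDP1, 400 cells/well, exposed to compounds plus 20 nM camptothecin for at least 48 h at 37 C; viability read as ATP content by CellTiter-Glo luminescence.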
TGFb inhibitor – TGF-b pathway inhibition. 410,000 tested, 1.2% active. HepG2 CAGA-GFP TGF-b/SMAD3 reporter, GFP fluorescence, 18 h; TGF-beta stimulated, 500 pg/mL final. Potency, µM (top dose mostly 46.1 µM), usual class: inhibitors; further: nearly all actives have a fitted effect of over 65% in size
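TGF-beta reporter screen: HEPG2 CAGA-GFP, 1% FBS, 500 pg/mL TGF-beta final, 18 h; per-cell GFP summed per well; curves fitted and categorized by class.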
ATXN2 expr inh – ATXN2 expression inhibition | 360,000 tested, 0.72% active | Potency, µM (highest dose often 57 µM), actives largely listed as inhibitors | AID 1745845 | HEK-293 ATXN2-luciferase reporter, luminescence, 24 h; further: nearly all actives have a fitted effect of over 55% in size
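ATXN2-luciferase reporter cells (luciferase flanked by upstream and downstream ATXN2 gene portions) were treated 24 h at 37 °C with compounds at up to 57 uM. SteadyGlo luminescence gave expression; GF-AFC fluorescence gave viability.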
S2 tox – viability counter-screen for ATXN expression inhibitors | S2 cells (HEK-293 line with an ATXN2-luciferase reporter) viability, CellTiter-Fluor protease fluorescence, 24 h | Potency, µM (series often up to 56.7 µM), most hits filed as cytotoxic | 400,000 tested, 0.49% active | AID 651635; further: nearly all actives have a fitted effect of over 40% in size
Numbers stand for hits; i = inactive; ? = inconclusive; nt = no result given; [ ] = dose if it differs, or a comment. In the library only some 17% were active in any assay of this set; here they are far more common. The call rests on the fitted dose curve; in most records, active means well fitted curve in the direction sought with a large enough effect; inconclusive means small, poorly fitted or top-dose-only effect, or another doubt; inactive means no such curve, though single readings can be large; an effect the other way counts as inactive or inconclusive.

SMILES	HepG2 viability	DT40 TDP1 no CPT	TDP1 cell CPT	TGFb inhibitor	ATXN2 expr inh	S2 tox
COc1ccc(CC(=O)N(Cc2ccccc2)c2ccc(C)cc2)cc1OC	i	?	?	i	i	i
Clc1cccc(Oc2cnns2)c1Cl	i	25.9µM	?	i	i	i
Cc1cc2nc(-c3cc(NC(=O)c4cc5ccccc5o4)ccc3Cl)oc2cc1C	i	16µM	?	i	i	i
COc1ccc(-n2c(/C=C/c3cccc(C(F)(F)F)c3)nc3ccccc3c2=O)cc1Cl	i	13µM	8.2µM	i	nt	nt
CC(C)NCC(O)COc1ccc(Br)cc1 (centres undefined)	i	i	i	i	i[11.3 µM]	i
CCOc1ccc(Cl)cc1C1=CC(=O)C[C@H](c2ccc(OC)cc2)C1	i	4.1µM	2.9µM	?	i	i
CC(C)NC(=O)c1ccccc1-c1ccccc1	i	i	i	i	i	i
CCOC(=O)c1ccc(NC(=O)CC2C(=O)N(c3cccc(C)c3)C(=O)N2CCOC)cc1 (centres undefined)	i	?	?	i	i	i
Cc1ccc(-n2nc3c(=O)n(CCCC(=O)NCc4ccccc4C)nc(C)c3c2C)cc1	i	21µM	21µM	?	nt	i
CCOc1ccc(NC(=O)CC2C(=O)N(c3ccc(C)cc3)C(=O)N2Cc2ccc(OC)cc2)cc1 (centres undefined)	i	23.1µM	?	i	i	i
Fc1cc(NC(=S)NCc2ccc(CNC(=S)Nc3ccc(Cl)c(F)c3)cc2)ccc1Cl	2.8µM	13µM	?	?	nt	?
CCOC(=O)c1cc(-c2ccc(C)cc2)n(CC(=O)Nc2cccc(C(C)=O)c2)c1C	i	?	i	i	i	i
C=C(C)COc1ccc(-c2[nH]ncc2Oc2cccc(OC)c2)c(O)c1	18µM	13µM	?	?	i	i
O=C(Cn1c(O)c(N=NC(=O)c2ccncc2)c2ccccc21)Nc1ccccc1	i	i	i	i	i	i
Cc1nn(C)cc1/C=N/NC(=O)C1(O)c2ccccc2-c2ccccc21	i	i	i	i	i	i
COc1ccc(-n2c(=O)c3ccc(C(=O)NCc4ccc(C)cc4)cc3n(Cc3ccc(Cl)cc3)c2=O)cc1	i	i	i	i	i	i
N#CC1=C(N)C(C#N)(C#N)[C@H](c2cccnc2)[C@H]2CN(C(=O)OCc3ccccc3)CC=C12	i	15µM	?	i	nt	i
O=C1CC(c2nc3ccccc3n2CCCCOc2ccccc2)CN1c1ccccc1Cl (centres undefined)	i	14.6µM	10.3µM	?	?	28.2µM
COc1ccccc1C(=O)Oc1c(Sc2ccccc2)c(C)nn1-c1ccccc1	i	?	?	?	?	11µM
COc1ccc(NS(=O)(=O)c2cc(N/C(=N\S(=O)(=O)c3ccccc3)c3ccc(F)cc3)ccc2Cl)cc1	i	?	?	?	i	?
COC(=O)[C@@H]1CCCN1Cc1ccc2c(c1)CN(Cc1cccn1-c1ncccn1)CCO2	nt	i	?	nt	nt	i
Cc1cc(C)nc(/N=C(/NC(=O)Nc2cccc(Cl)c2)Nc2ccccc2)n1	i	18µM	?	i	i	i
O=C(CCN1CCOCC1)N1CCCC(Nc2cccc(F)c2)C1 (centres undefined)	i	i	i	i	i	i
O=C(O)C[C@H]1c2ccc(C(F)(F)F)cc2S(=O)(=O)N1Cc1ccccc1	i	i	i	i	i	i
Cc1ccc(-c2nn3c(C)nnc3s2)cc1NC(=O)c1ccc(OC(C)C)cc1	i	?	13µM	i	i	i
SMILES	HepG2 viability	DT40 TDP1 no CPT	TDP1 cell CPT	TGFb inhibitor	ATXN2 expr inh	S2 tox
NC(Cc1ccccc1)c1csc(Nc2ccc(C(=O)c3ccccc3)cc2)n1 (centres undefined)	i	8.2µM	14.6µM	?	?	?
CC(NC(=O)COC(=O)c1cc(Cl)ccc1O)C1CC2CCC1C2 (centres undefined)	i	i	?	i	i	i
COc1ccc(NC(=O)CN2C(=O)C(c3ccccc3)=NC23CCC(C)CC3)cc1Cl (centres undefined)	i	?	?	nt	nt	nt
C/C(=N\NC(=S)NC1CCCCC1)c1cccc(Br)c1	i	16µM	?	i	i	i
CCOC(CCNC(=O)c1cc(-c2cccs2)nc2ccccc12)OCC	i	?	20.6µM	i	i	i
O=C(CSc1ncc2c(n1)-c1ccccc1N(Cc1ccc(F)cc1)S2(=O)=O)NCc1ccccc1	i	i	i	i	i	i
